Pf Dd2 inh = Plasmodium falciparum Dd2 growth inhibition; 4.3% of 120,000 active; P. falciparum Dd2 growth, SYBR Green, 72 h; Potency, µM (series often up to 28.9 µM), for inactives: at the highest dose activity, negative = inhibition, hits mostly inhibitors; active means well fitted inhibition curve with a large enough effect;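 further: plate controls were DMSO vehicle for no effect and reference drug for full effect; nearly all actives have a fitted effect of over 65% in size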
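Infected erythrocytes (Dd2, 0.3% parasitemia, 2.5% hematocrit final) are added to compound in RPMI-1640/Albumax II medium, grown 72 h at 37C in low oxygen, then lysed with saponin/Triton-X containing SYBR Green and read by fluorescence.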
An asterisk follows results filed as active; i = inactive; [ ] = another dose, or the depositor's remark. This excerpt belongs to a sample that is enriched for hits. Potency means the concentration at half of the fitted maximal effect.

SMILES | Pf Dd2 inh
Cc1ccccc1Nc1c(-c2ccc(Cl)s2)nc2c(C)cccn12 | -11%
Cc1ccc(Cn2c(C3CCN(C(=O)c4ccc(C(C)(C)C)cc4)CC3)n[nH]c2=O)cc1 | 2.5µM*
COc1ccc(/C=C/c2ccc3c(c2)C(=O)N2CC[C@H](NC(=O)CCC(=O)O)[C@H]2C(=O)N3)cc1 | -15%
Fc1ccccc1Nc1c2c(nc3ccccc13)CCC2 | -22%
O=C(Nc1ccccc1)c1cnc2n1CCN(Cc1cccc(O)c1)CC2 | -19%[44.1 µM]
COc1ccc(NC(=O)c2cc3c(N4CCSCC4)nc(C)cn3n2)cc1F | 28%
C=Cc1ccc(Cn2c(C(=O)O)c(CNCc3ccccc3)c3ccc(OC)cc32)cc1 | 11µM*
CNC(=O)Nc1ccc(C)n(CC(=O)NCc2ccccc2C)c1=O | -3%
C#C[C@H]1CN2CC[C@H]1C[C@@H]2CNS(=O)(=O)c1ccc(OC)cc1 | 3.2µM*
Cc1cn2nc(C(=O)Nc3ccc(N(C)C)cc3)cc2c(N(C)Cc2ccccc2)n1 | 0.79µM*
CN1CCCCCCN(C(=O)C2CC2)[C@H]2CCC[C@H]2C1=O | -1%
C[C@@H](O)CNc1nccc(C2(c3ccccc3Cl)CCNCC2)n1 | -11%
COc1ccc(N2CC3CCC(C2)N3Cc2cccc(-c3ccc(F)cc3F)c2)cc1 | -1%
Cc1ccc(N2C(=O)CSC23C(=O)N(CC(=O)Nc2ccccc2F)c2ccccc23)cc1C (centres undefined) | 11µM*
CN1CCN(C[C@H]2CN3CC[C@H]2C[C@@H]3CNC(=O)Nc2ccccc2)CC1 | 21%[44.1 µM]
COc1cccc(Cn2nnc(C(=O)Nc3cc(C)ccc3C)c2N)c1 | -32%
COc1ccc2[nH]c3c(c2c1)CCNC31CCN(C(=O)CC(C)C)CC1 | 7.9µM*
COc1ccc(CC(=O)N2Cc3ccccc3CC23CCCN(C(=O)CN)C3)cc1 (centres undefined) | -21%
CC1=C[C@@H](CNS(=O)(=O)c2ccccc2)[C@H](C(C)C)C[C@H]1CC(=O)NCc1ccccn1 | i
O=C1CCC2(CCN(C(=O)c3ccccc3)CC2)CN1CC1CCCO1 (centres undefined) | -7%
O=C(O)C[C@@H]1CCN(Cc2ccccc2)C[C@@H]1CCN1C[C@@H]2C[C@H](C1)c1cccc(=O)n1C2 | -10%
COc1ccc(CNC(=O)[C@@H]2CCC[C@@H](NCc3c(C)noc3C)CN(C)C(=O)C2)cc1 | i
Cc1noc([C@@H]2CN(Cc3ccco3)C[C@H]2CO)n1 | 8%
Cn1nc2n(c1=O)CCC(NS(=O)(=O)c1ccc3c(c1)CCCC3)CC2 (centres undefined) | i
C#C[C@H]1CN2CC[C@H]1C[C@@H]2CNS(=O)(=O)Cc1ccccc1 | 7.1µM*
SMILES | Pf Dd2 inh
CC(C)c1nc2c(c(-c3ccc(O)cc3)n1)CCN(Cc1cncs1)CC2 | -8%
Cc1ccccc1-c1nc(N2CCOCC2)cc2c1CN(CC1CC1)C2=O | -24%[44.1 µM]
CCCC(=O)N1Cc2ccccc2CC2(CCCCN2CC)C1 (centres undefined) | 10µM*
O=C(NCc1ccccc1)C1CCC(=O)N1C1CCN(C(=O)c2ccc3c(c2)OCO3)CC1 (centres undefined) | 10%
COc1cc(-c2onc(C)c2C(=O)NCCc2ccc(F)cc2)cc(OC)c1OC | i
CCc1cccc(-n2nnnc2N2CCN(C(=O)NC(C)c3ccccc3)CC2)c1 (centres undefined) | -14%
Cc1cnc(C2CCOCC2)n1C1CCN(C(=O)Nc2ccc3c(c2)OCCO3)CC1 | 7.9µM*
COc1cc2nc(SCC(=O)Nc3cccc(C)c3)n3nc(-c4ccccc4)nc3c2cc1OC | 3%
Cc1ncc2c(c1CNC(=O)c1ccccc1-c1nn[nH]n1)CCNC2 | -3%
C[C@@H]1C(=O)O[C@H]2[C@H]1CC[C@@]1(C)Cc3sc(NC(=O)CN(C)C)nc3[C@@H](C)[C@H]21 | -44%[44.1 µM]
O=C(Nc1ccc2c(N3CCCC3)ncnc2c1)c1cc(F)ccc1F | 3.2µM*
CCCC1c2nccn2CCCN1C(=O)c1conc1C (centres undefined) | -10%
CC(C)CN1C(=O)COC[C@@H]1[C@H](O)c1ccc(NC(=O)c2ccco2)cc1 | i
O=C(C1CC1)N1CC2(CCCN2Cc2cccnc2)Cc2ccccc21 (centres undefined) | 10µM*
O[C@@H]1C[C@@H](c2nc(-c3ccc4c(c3)OCO4)no2)N(Cc2ccccn2)C1 | i
CCN(CC)CCSc1nc2ccccc2c(=O)n1-c1ccc(Cl)cc1 | 7.9µM*
CN1C(=O)CCCCC1C(=O)N1CCc2ccccc2C1 (centres undefined) | -24%
Cc1nc(NCCNS(C)(=O)=O)cc(C2CC(O)C2)n1 (centres undefined) | i
CN1CC(=O)N(c2ccccc2F)Cc2c(NCc3ccccc3)ncnc21 | 3%
CC(C)(C)C1CCc2c(sc(NC(=O)c3ccncc3)c2C(=O)Nc2ccccc2Cl)C1 (centres undefined) | 15%
O=C(NC1CCCC1)N1CCc2nnc(C3CC3)n2CC1 | 6%
O=C1NCC(c2ccc(Cl)cc2)Cc2[nH]c(-c3ccc(O)cc3)nc21 (centres undefined) | -25%
CCN(CC)C[C@H]1CN2CC[C@H]1C[C@@H]2CNS(=O)(=O)c1ccc(Cl)cc1 | -15%[44.1 µM]
Cc1cnc(CCNC(=O)Nc2ccc3c(c2)OCCO3)n1C1CC1 | -16%
O=S(=O)(NC[C@H]1C[C@@H]2CCN1C[C@@H]2CN1CCCCC1)c1ccccc1 | -5%[44.1 µM]
SMILES | Pf Dd2 inh
O=C(N[C@H](c1ccccn1)C1CC(O)C1)c1cnc2ccccn2c1=O (some centres undefined) | -10%
CC(C)c1ccc(CNC(=O)C2CCN(c3cc(C(F)(F)F)ncn3)CC2)cc1 | 76%
CC1=C[C@@H](CNCc2ccco2)[C@H](C(C)C)C[C@H]1Cc1nnc(C(C)(C)C)o1 | 13µM*
COc1cccc(NS(=O)(=O)c2ccc3[nH]c4c(c3c2)CCCCCC4)c1 | -27%
C#CCN(C)C[C@H]1CN2CC[C@H]1C[C@@H]2CNS(=O)(=O)c1ccc(Cl)cc1 | i
O=C1CCN(Cc2cccc(F)c2)CCCCCCN1 | -19%
COc1cccc(CN2CCC3(CCCO3)CCC2=O)c1 (centres undefined) | -8%
CSCC(=O)N1C[C@@H]2C[C@H](C1)c1c(-c3ccc(SC)cc3)ccc(=O)n1C2 | -7%[44.1 µM]
CC(C)NC(=O)CN1C(=O)NC(c2ccccc2)C2=C1COC2=O (centres undefined) | -4%
CCCN1CCCC12Cc1ccccc1CN(C(=O)CNC(C)=O)C2 (centres undefined) | 9%
O=C(c1cc(-c2ccc(Br)cc2)n[nH]1)N1CCN(S(=O)(=O)c2ccc(Br)s2)CC1 | 8.9µM*
Cc1cc(C(=O)N2C[C@@H](COCC3CC3)[C@H](c3ccccn3)C2)ccn1 | -13%
c1ccc([C@@H]2CNC[C@H]2COc2cccnc2)nc1 | -8%
COc1ccc(-c2cc([C@H]3CN4CC[C@H]3C[C@@H]4CNC(=O)NCc3ccccc3)n(C)n2)cc1 | -13%

Screens deposited in PubChem BioAssay by National Center for Advancing Translational Sciences (NCATS).
